A selection: hits, their analogues and other compounds. The true share with any hit is near 2.4%.
POLI inh: blocks human DNA polymerase iota activity | Pol iota fluorescent replication assay, 10 min | Potency, µM (doses to about 115 µM), actives largely listed as inhibitors | 390,000 compounds, 1% hits
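Fluorescent replication assay read twice, at 0 min and 10 min after adding 50 nM (final) substrate. Enzyme (10 nM) and compounds were first incubated 15 min at room temperature; enzyme-free buffer wells were negative controls.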
FEN1 inhibitor: blocks human flap endonuclease 1; P39748; Recombinant FEN1 flap cleavage, fluorescence, 15 min; Potency, µM (doses to about 114 µM), usual class: inhibitors; 390,000 compounds, 0.35% hits; note: nearly all actives have a fitted effect of over 65% in size
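Enzyme 10 nM, 15 min RT preincubation with compound; start with substrate 50 nM final; reads at 0 and 15 min; qHTS titration, four-parameter Hill fit.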
Pol kappa inh-1: blocks human DNA polymerase kappa activity; 400,000 compounds, 0.53% hits; Q9UBT6; purified Pol kappa, fluorescent DNA synthesis assay, 10 min; Potency, µM (series often up to 107 µM), usual class: inhibitors
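10 nM Pol kappa preincubated 15 min at room temperature with compounds, then reaction started with substrate at 50 nM final. Fluorescence read kinetically at 0 and 10 min; buffer-only wells served as negative control.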
POLB inh: blocks human DNA polymerase beta activity; P06746; Pol beta primer extension/strand displacement, fluorescence kinetic; Potency, µM (top dose mostly 114 µM), usual class: inhibitors; 340,000 compounds, 1.3% hits
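Enzyme-only controls used 10 nM Pol beta; buffer lacking enzyme served as negative control. Compound preincubated 15 min, then 50 nM substrate added; 0 and 10 min reads at room temperature.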
WRN inhibitor: WRN helicase (human) inhibition; Q14191; WRN helicase unwinding, fluorescent forked duplex, kinetic; Potency, µM (doses to about 114 µM), usual class: inhibitors; 360,000 compounds, 0.46% hits; AID 651768; note: nearly all actives have a fitted effect of over 55% in size
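Kinetic fluorescence helicase assay: unwinding of a quenched forked DNA duplex (100 nM final) with 2 mM ATP final raises red fluorescence (525/598 nm). Compounds sat 15 min at room temperature with 20 nM WRN beforehand.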
Pol eta inh-1: blocks human DNA polymerase eta activity. Q9Y253. AID 588591. 390,000 compounds, 1.2% hits. recombinant Pol eta, fluorescent DNA replication assay. Potency, µM (series often up to 114 µM), actives largely listed as inhibitors
Target sequence (Q9Y253 whole entry, looked up): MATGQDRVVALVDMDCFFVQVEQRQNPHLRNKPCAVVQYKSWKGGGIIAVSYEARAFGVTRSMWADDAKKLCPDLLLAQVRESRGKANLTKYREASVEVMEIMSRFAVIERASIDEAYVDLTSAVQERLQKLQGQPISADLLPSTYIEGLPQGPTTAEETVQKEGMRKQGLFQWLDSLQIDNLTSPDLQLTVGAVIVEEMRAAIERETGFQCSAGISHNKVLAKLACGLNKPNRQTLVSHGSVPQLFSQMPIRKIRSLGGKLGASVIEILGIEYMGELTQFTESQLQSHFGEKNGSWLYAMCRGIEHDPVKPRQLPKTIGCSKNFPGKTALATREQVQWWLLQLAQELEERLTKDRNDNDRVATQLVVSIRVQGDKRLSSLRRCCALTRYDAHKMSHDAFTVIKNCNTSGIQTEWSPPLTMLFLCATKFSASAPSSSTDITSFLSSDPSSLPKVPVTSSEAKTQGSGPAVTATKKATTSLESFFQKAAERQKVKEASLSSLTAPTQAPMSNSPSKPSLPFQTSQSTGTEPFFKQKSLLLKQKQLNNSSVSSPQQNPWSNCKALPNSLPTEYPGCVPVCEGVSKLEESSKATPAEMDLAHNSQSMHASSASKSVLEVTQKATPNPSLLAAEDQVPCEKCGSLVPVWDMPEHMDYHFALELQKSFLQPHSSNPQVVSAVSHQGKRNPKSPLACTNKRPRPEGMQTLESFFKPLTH
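Pol eta (10 nM) was preincubated with compounds for 15 min at room temperature, after which fluorescent replication substrate (50 nM final) was added to start the reaction. Fluorescence was read kinetically at 0 and 10 min.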
PGK validate: validation of Trypanosoma brucei phosphoglycerate kinase inhibitors | shares compounds with Pol kappa inh-1 | TbPGK coupled GAPDH assay, Kinase-Glo luminescence | Potency, µM (highest dose often 57.5 µM), usual class: inhibitors | 500 compounds, 79% hits | AID 686980; note: nearly all actives have a fitted effect of over 65% in size
POLI cherry-pick: Confirm cherry-picked inhibitors of human polymerase iota | shares compounds with Pol kappa inh-1 | Pol iota primer extension, TAMRA/BHQ fluorescence | Potency, µM, most hits filed as inhibitors | 1,500 compounds, 77% hits | AID 720496
GALK inh confirm: confirmation of human galactokinase (GALK) inhibitors | Potency, µM (series often up to 115 µM), actives largely listed as inhibitors | 150 compounds, 70% hits | AID 2015 | shares compounds with Pol eta inh-1 | purified GALK, Kinase-Glo ATP depletion luminescence
Redox cycling: counter-screen for GALK inhibitors: redox cycling H2O2 generation | 150 compounds, 40% hits | Potency, µM (top dose mostly 115 µM), actives largely listed as inhibitors | shares compounds with Pol eta inh-1 | Phenol red-HRP H2O2 redox cycling, absorbance 600 nm | AID 2035
HEK293 viability: counter-screen for GALK inhibitors: HEK293 cell cytotoxicity; shares compounds with Pol eta inh-1; HEK-293 viability, ATP luminescence (CellTiter-Glo), 24/48 h; Potency, µM (titrated, usually from 46.1 µM), usual class: inhibitors; 170 compounds, 10% hits; AID 2547
Pol kappa inh-2: confirmation of human DNA polymerase kappa inhibitors | shares compounds with Pol eta inh-1 | purified Pol-kappa, fluorescent strand-displacement substrate | Potency, µM, most hits filed as inhibitors | 920 compounds, 76% hits | AID 720501
Pol eta inh-2: confirmation of human DNA polymerase eta inhibitors; Pol eta primer extension, TAMRA/BHQ fluorescence, 10 min; 2,600 compounds, 64% hits; AID 720502; shares compounds with Pol eta inh-1; Potency, µM, hits mostly inhibitors
Hits are given with their value; – = inactive; ? = inconclusive; · = not tested or not shown; [ ] = another dose, or the depositor's remark. Calls come from the whole dose curve; as a rule, active = well fitted curve in the direction sought with a large enough effect; inconclusive = small, poorly fitted or top-dose-only effect, or another doubt; inactive = no such curve, though single readings can be large; an effect the other way counts as inactive or inconclusive.

SMILES	POLI inh	FEN1 inhibitor	Pol kappa inh-1	POLB inh	WRN inhibitor	Pol eta inh-1	POLI cherry-pick	Pol eta inh-2	others
C=C1C=C(C(F)F)n2ncc(C(=O)Nc3ccc(N(CC)CC)cc3)c2N1	–	–	–	·	·	·	·	·
Cc1[nH]n(C(N)=S)c(=O)c1C(c1ccccc1)C(C#N)C#N (stereo unspecified)	?	–	–	–	–	–	·	·
Cc1cc(C)c2c(c1)NC(C(=O)O)C1CC=CC21 (stereo unspecified)	13µM	45µM	25µM	?	50µM	11µM	27	24	Pol kappa inh-2=6.7
CSCC[C@H](NC(=O)[C@H](CCCN=C(N)N)NC(=O)[C@@H]1CCCN1C(=O)[C@H](Cc1ccccc1)NC(=O)[C@H](C)NC(=O)[C@H](CC(C)C)NC(=O)[C@H](Cc1ccc(O)cc1)NC(=O)[C@H](CC(N)=O)NC(=O)[C@@H](N)CCSC)C(N)=O	·	·	–	·	·	·	·	·
O=C(O)CCCCCN1C(=O)/C(=C\c2cn(-c3ccccc3)nc2-c2cccs2)SC1=S	?	–	?	–	–[11.6 µM]	45µM	34	?
COc1ccccc1NC(=O)COC(=O)c1cc2c(s1)CCC2	32µM	–	?	·	?	20µM	75	76	Pol kappa inh-2=?
O=C(O)C(c1ccccc1)N1C(=O)/C(=C\c2ccc(-c3ccccc3Cl)o2)SC1=S (stereo unspecified)	11.2µM	50.1µM	–	?	50.1µM	39.8µM	59.7	37.9	PGK validate=8.19µM;Pol kappa inh-2=10.6
CCOC(=O)c1cc(-c2ccc(N3CCOCC3)cc2)nn1-c1ccccc1	–	–	–	–	–	–	·	·
COc1ccc(-c2nc3ccccc3o2)cc1NC(=O)COc1ccc(C)cc1	–	–	–	·	·	·	·	·
O=C(O)c1cc(S(=O)(=O)O)ccc1O	–	–	–	–	–	–	·	·
COc1cc(/C=C/c2cncc(/C=C/c3cc(OC)c(OC)c(OC)c3)c2)cc(OC)c1OC	–	–	–	·	·	·	·	·
COc1ccc(-c2csc(NC(=O)c3ccccc3NS(=O)(=O)c3ccc(F)c(F)c3)n2)cc1	?	?	?	?	?	?	?	?	GALK inh confirm=38µM;Redox cycling=–;HEK293 viability=4µM;Pol kappa inh-2=?
COc1cc(OC)c(N(C)C(=O)c2sc3nc4n(c(=O)c3c2C)CCCCC4)cc1Cl	–	–	–	–	·	–	·	·
O=c1c2c(nc3c(-c4cccc(Br)c4)c[nH]n13)CCCC2	–	–	–	–	–	–	·	·
Cc1ccccc1NC(=O)c1cc(-c2ccco2)nc2ccccc12	40µM	–	89µM	·	?	45µM	53	48
CCOC(=O)N(O)c1ccc(C=Cc2ccccc2)cc1	25µM	–	79µM	·	?	13µM	75	?	PGK validate=9.2µM;Pol kappa inh-2=17
Cc1ccc(C)c(S(=O)(=O)Nc2ccc3oc(C)c(C(=O)O)c3c2)c1	14.1µM	?	79.4µM	8.91µM	56.2µM	10µM	33.6	26.9
COc1ccc(/C=C2\SC(=S)N(c3cccnc3)C2=O)cc1	–	–	–	–	–	–	·	·
CCc1ccc(S(=O)(=O)/N=C2\C=C(Nc3ccc(C(=O)O)cc3)C(=O)c3ccccc32)cc1	11.2µM	–	–	–	–[11.6 µM]	28.2µM	18.9	21.3	GALK inh confirm=?;Redox cycling=11.9µM;HEK293 viability=11.2µM;Pol kappa inh-2=?
COC(=O)CNC(=O)C1Nc2ccccc2C2C=CCC12 (stereo unspecified)	?	–	–	·	–	?	·	·
COc1ccc(S(=O)(=O)NCC(c2ccco2)S(=O)(=O)c2cccs2)cc1F (stereo unspecified)	–	–	–	–	·	–	·	·
Cc1cc(/C=N/NC(=O)C(O)(c2ccccc2)c2ccccc2)c(C)n1-c1cccc(C(=O)O)c1	16µM	?	?	16µM	?	10µM	34	15
COc1ccc(-n2c(=O)cnc3cnc(N4CCNCC4)nc32)cc1	·	·	–	·	·	·	·	·
Cc1cc(C=O)c(C)n1-c1ccc(Cl)c(C(=O)O)c1	5.62µM	?	22.4µM	3.16µM	?	3.16µM	10.6	6.01	PGK validate=11.6µM
Brc1cc(Br)c[n+](CCc2ccccc2)c1	–	–	–	·	·	·	·	·
SMILES	POLI inh	FEN1 inhibitor	Pol kappa inh-1	POLB inh	WRN inhibitor	Pol eta inh-1	POLI cherry-pick	Pol eta inh-2	others
COc1ccc(B(O)O)c(CN2CCN(C(=O)OC(C)(C)C)CC2)c1	?	–	–	·	–	–	·	·	PGK validate=?
CCCCCCCCCC[n+]1cc(Br)cc(Br)c1	–	–	–	·	·	·	·	·
OC[C@H]1NC[C@@H](O)[C@@H](O)[C@@H]1O	·	·	–	·	·	·	·	·
CCOC(=O)C1=C(C)N(C[C@@H]2CC[C@@H](Cc3ccc(-c4ccccc4)cc3)O2)C(=O)NC1c1ccc(SCc2ccco2)c([N+](=O)[O-])c1 (stereo partly specified)	?	–	?	·	?	13µM	60	48	Pol kappa inh-2=17
Cc1ccc(NC(=O)CN2C(=O)S/C(=C\c3ccc(-c4cccc(C(=O)O)c4C)o3)C2=O)cc1C	10µM	50µM	89µM	10µM	?	8.9µM	·	·	PGK validate=4.1µM
COc1cccc(CNC(=O)Cn2nc(C)c3sc4ccccc4c3c2=O)c1OC	–	–	–	–	·	–	·	·
O=C1C=C(Nc2ccccc2C(=O)O)c2ccccc2C1=O	17.8µM	?	–	?	–	28.2µM	67	37.9
COc1ccc(NC(=O)c2nnn(CC(=O)Nc3c(C)cc(C)cc3C)c2N)cc1OC	–	–	–	–	·	–	·	·
Cc1cc(/C=C(\C#N)C(=O)NCc2ccco2)c(C)n1-c1ccc(C(=O)O)cc1	40µM	–	?	?	–	20µM	67	27
O=C(N/N=C\c1ccc(OC(=O)c2cccs2)cc1)c1ccc(Cl)cc1	?	–	–	3.2µM	–[11.6 µM]	3.2µM	?	·
CC(NC(=O)/C(C#N)=C/c1ccco1)c1ccccc1 (stereo unspecified)	–	–	–	–	–	–	·	·
COC(=O)c1cc2oc(C)cc2n1Cc1c(C)cc(C)cc1C	–	–	–	–	·	–	·	·
